In PubChem BioAssay (NCATS):
“And” between values parts separate entries of the source, which are not always exact repeats. Identical values can stand only once. Results filed as inconclusive are left out. The source made the active and inactive calls. Unless noted, calls come from the whole dose curve; as a rule, active = well fitted curve in the direction sought with a large enough effect; inconclusive = small, poorly fitted or top-dose-only effect, or another doubt; inactive = no such curve, though single readings can be large; an effect the other way counts as inactive or inconclusive.

Key:
[1] = molecular target: Cellular tumor antigen p53 (Homo sapiens) (UniProt P04637); test: Primary qHTS for small molecule compounds that upregulate eGFP-tagged delta133p53alpha (in N-terminal) cells. (AID 2060322); conditions: NCI-H358 eGFP-delta133p53alpha fluorescence, 24 h; activation: stronger effect = higher value;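 note: series mostly up to about 56 µM; 0% = DMSO vehicle and 100% = reference activator; nearly all actives have a fitted effect of over 75% in size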
Sequence of Cellular tumor antigen p53 (Homo sapiens) (P04637 whole entry, looked up): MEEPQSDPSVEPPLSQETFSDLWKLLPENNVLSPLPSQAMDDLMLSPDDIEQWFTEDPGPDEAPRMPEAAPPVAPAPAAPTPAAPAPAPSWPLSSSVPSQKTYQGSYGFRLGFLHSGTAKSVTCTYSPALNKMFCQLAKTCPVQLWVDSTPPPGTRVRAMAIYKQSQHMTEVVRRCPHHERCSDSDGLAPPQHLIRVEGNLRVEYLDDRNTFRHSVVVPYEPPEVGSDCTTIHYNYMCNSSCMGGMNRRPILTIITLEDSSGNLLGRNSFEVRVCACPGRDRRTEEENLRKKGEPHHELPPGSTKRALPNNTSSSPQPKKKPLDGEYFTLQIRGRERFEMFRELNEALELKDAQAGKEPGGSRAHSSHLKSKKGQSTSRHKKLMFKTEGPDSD
How it was run: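 NCI-H358 cells pre-induced 24 h with 10 ng/ml doxycycline to express N-terminal eGFP-delta133p53alpha, then dosed 24 h at 37C without doxycycline; fixed, Hoechst-stained, GFP intensity by laser scanning cytometry, normalized to DMSO (0%) and 57.5 uM 5-azacytidine (100%).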

[2] = molecular target: Cellular tumor antigen p53 (Homo sapiens) (UniProt P04637); test: Primary qHTS for small molecule compounds that upregulate eGFP-tagged delta133p53alpha (in C-terminal) cells. (AID 2060324);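 note: 0% = DMSO wells and 100% = 57.5 µM 5-azacytidine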
How it was run: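 NCI-H358 cells with doxycycline-inducible D133p53a-eGFP (C-terminal tag), pre-induced 24 h with 100 ng/ml doxycycline, plated 800/well in doxycycline-free medium and treated 24 h at 37 °C with compound titrations. Cells were then fixed and Hoechst-stained, and GFP intensity was read by laser scanning cytometry.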

[3] = molecular target: Aldehyde dehydrogenase, mitochondrial (Homo sapiens) (UniProt P05091); test: qHTS for Inhibitors of the Aldehyde Dehydrogenase Family (ALDH2) Validation screens (AID 2061302; active = well fitted inhibition curve with a large enough effect; title and protocol of this record describe different tests; note: potency is the fitted concentration of half-maximal effect)
[4] = molecular target: Aldehyde dehydrogenase, mitochondrial (Homo sapiens) (UniProt P05091); test: qHTS for Inhibitors of the Aldehyde Dehydrogenase Family (ALDH2) Confirmatory screens (AID 2061303; active = well fitted inhibition curve with a large enough effect; title and protocol of this record describe different tests; note: nearly all actives have a fitted effect of over 45% in size; note: potency is the fitted concentration of half-maximal effect)
[5] = molecular target: Retinaldehyde dehydrogenase 3 (Homo sapiens) (UniProt P47895); test: qHTS for Inhibitors of the Aldehyde Dehydrogenase Family (ALDH1A3) Confirmatory screens (AID 2061311); note: nearly all actives have a fitted effect of over 60% in size; note: potency is the fitted concentration of half-maximal effect
[6] = molecular target: Aldehyde dehydrogenase 1A1 (Homo sapiens) (UniProt P00352); test: qHTS for Inhibitors of the Aldehyde Dehydrogenase Family (ALDH1A1) Confirmatory screens (AID 2061316); note: nearly all actives have a fitted effect of over 65% in size; note: potency is the fitted concentration of half-maximal effect
[7] = molecular target: Aldehyde dehydrogenase, mitochondrial (Homo sapiens) (UniProt P05091); test: qHTS for Inhibitors of the Aldehyde Dehydrogenase Family (ALDH2) Primary screen (AID 2061308);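 note: plate controls were vehicle for no effect and reference inhibitor for full effect; nearly all actives have a fitted effect of over 55% in size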
[8] = molecular target: Retinaldehyde dehydrogenase 3 (Homo sapiens) (UniProt P47895); test: qHTS for Inhibitors of the Aldehyde Dehydrogenase Family (ALDH1A3) Validation screen (AID 2061312); note: % is set by controls: 0 for no effect and ±100 for the full control effect; nearly all actives have a fitted effect of over 45% in size
[9] = molecular target: Retinaldehyde dehydrogenase 3 (Homo sapiens) (UniProt P47895); test: qHTS for Inhibitors of the Aldehyde Dehydrogenase Family (ALDH1A3) Primary screen (AID 2061315);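 note: plate controls were DMSO vehicle for no effect and reference inhibitor for full effect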
[10] = qHTS for Inhibitors of the Aldehyde Dehydrogenase Family (ALDH1A2, ALDH1A3, ALDH2, ALDH3A1) (AID 2061307); note: nearly all actives have a fitted effect of over 50% in size; for Potency: test system not described further here; potency is the fitted concentration of half-maximal effect
[11] = molecular target: Retinal dehydrogenase 2 (Homo sapiens) (UniProt O94788); test: qHTS for Inhibitors of the Aldehyde Dehydrogenase Family (ALDH1A2) Confirmation screens (AID 2061314); note: nearly all actives have a fitted effect of over 65% in size; note: potency is the fitted concentration of half-maximal effect
[12] = BET inhibitor-based combinations targeting novel dependencies in MECOM-rearranged (r) AML: SET-2 cell line (AID 2202231); conditions: SET-2 AML cells viability, CellTiter-Glo luminescence, 48 h; viability: stronger effect = lower value, series mostly up to about 46 µM;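 note: plate controls were DMSO treated cells for no effect and wells without cells for full effect; nearly all actives have a fitted effect of over 35% in size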
How it was run: (§1)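 Luminescent ATP readout (CellTiter-Glo) after 48 hr drug exposure gives viability. Curves span 11 concentrations and are normalized to DMSO and empty wells. Activity is reported as area under the curve and its Z-transform within each cell line.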

[13] = BET inhibitor-based combinations targeting novel dependencies in MECOM-rearranged (r) AML: OCI-AML3 cell line (AID 2202232); conditions: Potency: OCI-AML3 viability; note: nearly all actives have a fitted effect of over 35% in size; note: potency is the fitted concentration of half-maximal effect
How it was run: as §1

[14] = BET inhibitor-based combinations targeting novel dependencies in MECOM-rearranged (r) AML: MV-4-11 cell line (AID 2202233); note: nearly all actives have a fitted effect of over 45% in size; note: potency is the fitted concentration of half-maximal effect
How it was run: (§2)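 Luminescent ATP readout (CellTiter-Glo, 15 min at room temperature) after 48 hr drug exposure gave viability. Dose-response curves, normalized to DMSO and empty-well controls, were summarized as area under the curve and its mean-centred Z-score.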

[15] = BET inhibitor-based combinations targeting novel dependencies in MECOM-rearranged (r) AML: HNT-34 cell line (AID 2202234); note: nearly all actives have a fitted effect of over 35% in size; note: potency is the fitted concentration of half-maximal effect
How it was run: as §2

[16] = BET inhibitor-based combinations targeting novel dependencies in MECOM-rearranged (r) AML: UCSD-AML1 cell line (AID 2202235);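 note: series mostly up to about 46 µM; plate controls were DMSO vehicle wells for no effect and blank wells for full effect; nearly all actives have a fitted effect of over 40% in size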
How it was run: as §2

[17] = BET inhibitor-based combinations targeting novel dependencies in MECOM-rearranged (r) AML: AML-191 cell line (AID 2202236; note: nearly all actives have a fitted effect of over 35% in size; note: potency is the fitted concentration of half-maximal effect)
How it was run: as §1

[18] = BET inhibitor-based combinations targeting novel dependencies in MECOM-rearranged (r) AML: AML-194 cell line (AID 2202237;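 note: plate controls were vehicle wells for no effect and wells without cells for full effect; nearly all actives have a fitted effect of over 40% in size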)
How it was run: as §1

O=Nc1ccc2oc(=O)ccc2c1
inactive: activation [1] -33.9% | Potency [2]
active: Potency [3] 1.12 µM | Potency [4] 1.27 µM | Potency [5] 283 nM | Potency [6] 0.283 µM

O=C(O)CCc1nc(-c2ccccc2)c(-c2ccccc2)o1
inactive: activation [1] -3.34% and -25.4% | Potency [2] | Potency [3] | Potency [7] | Potency [8] | Potency [9]

CN(C)CCC(c1ccccc1)c1ccccn1 (stereo unspecified)
inactive: activation [1] -2.82% and -9.55% and -25.6% | Potency [2] | Potency [3] | Potency [7] | Potency [8] | Potency [9]

NC(=O)c1cc[n+](CC2=C(C(=O)O)N3C(=O)[C@@H](NC(=O)[C@@H](c4ccccc4)S(=O)(=O)[O-])[C@H]3SC2)cc1
inactive: activation [1] -28.8% | Potency [2] | Potency [3] | Potency [10] | Potency [5] | Potency [11]

CS(=O)(=O)c1ccc(-n2nc(C(F)(F)F)cc2-c2ccc(F)cc2)cc1
inactive: activation [1] -27.4% and -11.6% | Potency [2] | Potency [3] | Potency [7] | Potency [8] | Potency [9]

CN(C)C(=O)/N=N/C(=O)N(C)C
inactive: activation [1] -3.88% | Potency [2] | Potency [3] | Potency [10]
active: Potency [11] 12.7 µM

Nc1ncnc2c1c(-c1ccc(Oc3ccccc3)cc1)cn2C1CCCC1
inactive: activation [1] -45.6% | Potency [2] | Potency [3] | Potency [7] | Potency [8] | Potency [9]

CCc1ccc(/C=C2/SC(=S)NC2=O)cc1
inactive: activation [1] -0.0291% | Potency [2] | Potency [3] | Potency [10] | Potency [5] | Potency [8] | Potency [11] | viability [12] 89.4% | Potency [13] | Potency [14] | Potency [15] | Potency [16] | Potency [17] | Potency [18]

Cc1cn[nH]c1
inactive: activation [1] 25.4% and 16.2% and -25.1% | Potency [2] | Potency [3] | Potency [4] | Potency [5] | Potency [6] | Potency [16]

O=[N+]([O-])c1ccc(CNc2nc(NCc3cccc(C(F)(F)F)c3)nc3nc[nH]c23)cc1
inactive: activation [1] -48.1% and 15.7% | Potency [2] | Potency [3] | Potency [7] | Potency [8] | Potency [9]

Cc1[nH]c(=O)c(C#N)cc1-c1ccncc1
inactive: activation [1] 7.4% and -9.21% and 7.59% | Potency [2] | Potency [3] | Potency [4] | Potency [5] | Potency [11] | viability [12] 118% | Potency [13] | Potency [14] | Potency [15] | Potency [16] | Potency [17] | Potency [18]

CC(=O)CCCCn1c(=O)c2c(ncn2C)n(C)c1=O
inactive: activation [1] -15.1% and -0.333% and -11.4% | Potency [2] | Potency [3] | Potency [7] | Potency [8] | Potency [9]

O=C(/C=C/c1ccc(O)cc1)c1ccc(O)cc1O
inactive: activation [1] -26.4% | Potency [2] | Potency [3] | Potency [4] | Potency [16]
active: Potency [10] 1.2 µM | Potency [5] 504 nM | Potency [6] 3.18 µM | Potency [13] 14.8 µM | Potency [14] 11.8 µM | Potency [15] 9.34 µM | Potency [17] 26.3 µM

CNC(=O)Oc1ccc2c(c1)[C@]1(C)CCN(C)[C@@H]1N2C
active: Potency [10] 8.96 µM
inactive: activation [1] -31.1% and -29.5% and 2.6% | Potency [2] | Potency [3] | Potency [8]

COc1ccc(/C=C/c2nc(NCCCN(C)C)c3ccccc3n2)cc1
inactive: activation [1] -29.6% | Potency [2] | Potency [3] | Potency [10]

NC(=S)c1ccc[n+]([C@@H]2O[C@@H](COP(=O)([O-])OP(=O)(O)OC[C@H]3O[C@@H](n4cnc5c(N)ncnc54)[C@H](OP(=O)(O)O)[C@@H]3O)C(O)C2O)c1 (stereo partly specified)
active: Potency [10] 20.1 µM | Potency [6] 25.2 µM
inactive: activation [1] -2.21% | Potency [2] | Potency [3] | Potency [4]

COc1cc2c(CCNC(C)=O)c[nH]c2cc1Cl
inactive: activation [1] -18.2% | Potency [2] | Potency [3] | Potency [10] | Potency [5] | Potency [11]

CN1CCC2(CCN3CCc4c(oc5ccccc45)C3C2)N(C)C1=O (stereo unspecified)
inactive: activation [1] -14.7% | Potency [2] | Potency [3] | Potency [4] | Potency [10] | Potency [5] | Potency [6]

N=C(N)c1ccc(N)cc1
inactive: activation [1] -28.3% | Potency [2] | Potency [3] | Potency [4] | Potency [10] | Potency [11]

CCN1CCC[C@H]1CNC(=O)c1cc(S(N)(=O)=O)ccc1OC
inactive: activation [1] -14.2% and 19% and 1.55% | Potency [2] | Potency [3] | Potency [7] | Potency [8] | Potency [9]

O=[N+]([O-])c1ccc(-c2nc(-c3ccc(F)cc3)c(-c3ccncc3)[nH]2)cc1
active: Potency [14] 16.6 µM
inactive: activation [1] 47.4% | Potency [2] | Potency [3] | Potency [7] | Potency [8] | Potency [9] | viability [12] 106% | Potency [13] | Potency [15] | Potency [17] | Potency [18]
